Hits are enriched below; roughly 1.6% of the tested compounds scored in any of these assays.
KCNQ2 pot: potentiators of rat KCNQ2 potassium channel. Potassium voltage-gated channel subfamily KQT member 2 (Rattus norvegicus), O88943. B-score at 10 µM. 0.54% of 310,000 active. AID 2239, 2010. CHO-K1 KCNQ2, FluxOR thallium flux fluorescence; active compounds read high;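 active = fluorescence ratio B-score at least 3 SD of library B-scores, with initial fluorescence B-score within 3 of them, cut at about 5.3 in these data; same plate scores as AID 2156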;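 also: B-score of peak minus minimum over baseline fluorescence ratio after K+ and Tl+ stimulus; positive B-score means potentiation of KCNQ2 with more thallium influx and brighter signal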
Target sequence (O88943 whole entry, looked up): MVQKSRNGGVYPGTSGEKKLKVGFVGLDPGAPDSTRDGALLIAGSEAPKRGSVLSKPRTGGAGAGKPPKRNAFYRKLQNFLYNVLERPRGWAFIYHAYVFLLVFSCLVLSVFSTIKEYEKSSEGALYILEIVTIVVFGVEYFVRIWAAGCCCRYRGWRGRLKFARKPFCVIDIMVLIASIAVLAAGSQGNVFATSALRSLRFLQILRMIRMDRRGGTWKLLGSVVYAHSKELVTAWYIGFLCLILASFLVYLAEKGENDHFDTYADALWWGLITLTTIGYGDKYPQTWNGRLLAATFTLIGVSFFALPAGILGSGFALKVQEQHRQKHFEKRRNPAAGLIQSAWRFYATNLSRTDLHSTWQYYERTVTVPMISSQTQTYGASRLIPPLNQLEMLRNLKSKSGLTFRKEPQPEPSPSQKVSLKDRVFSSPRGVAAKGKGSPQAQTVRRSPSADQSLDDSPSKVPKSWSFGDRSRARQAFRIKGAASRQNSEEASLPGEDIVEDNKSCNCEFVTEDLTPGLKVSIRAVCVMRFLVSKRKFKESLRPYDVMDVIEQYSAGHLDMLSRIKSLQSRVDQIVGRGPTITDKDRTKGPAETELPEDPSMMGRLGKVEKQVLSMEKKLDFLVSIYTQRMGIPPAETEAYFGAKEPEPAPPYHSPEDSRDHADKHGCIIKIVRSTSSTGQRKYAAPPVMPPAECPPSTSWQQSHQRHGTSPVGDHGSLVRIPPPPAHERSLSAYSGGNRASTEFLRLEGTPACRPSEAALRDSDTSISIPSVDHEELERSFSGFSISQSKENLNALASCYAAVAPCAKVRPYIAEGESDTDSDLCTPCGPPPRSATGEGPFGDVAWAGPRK
KCNQ2 block: rat KCNQ2 potassium channel inhibitors, primary screen, cell-based, CHO-K1, FluxOR thallium flux, B-score | Potassium voltage-gated channel subfamily KQT member 2 (Rattus norvegicus), O88943 | 20 min; active compounds read low | B-score at 10 µM | 1.1% of 310,000 active;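 active = fluorescence ratio B-score at most minus 3 library SDs, with starting brightness B-score within 2 library SDs, cut at about -5.5 in these data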
* marks the source's active call; other numbers are inactive results; i = inactive; · = no result given.

SMILES	KCNQ2 pot	KCNQ2 block
COc1cc(/C=C2/C(=O)NC(=O)N(c3ccccc3)C2=O)ccc1O	0.42	i
Cc1cccc(NP(C)(=O)c2nc3c(s2)CCCC3)c1 (configuration not stated)	1.11	i
Cc1cccc(C(=O)NC(Oc2ccccc2)C(Cl)(Cl)Cl)c1 (configuration not stated)	-5.67	-5.67*
CCOc1cc2c(cc1OCC)-n1cccc1C(c1cc(OC)ccc1F)NC2 (configuration not stated)	·	i
COc1ccc(CCNCc2ccc(C)s2)cc1OC	1.37	i
CCN1CCC2(CC1)NC(=O)c1ccccc1O2	·	i
CN1CC(C(=O)c2ccccc2)C(c2ccccc2)C1 (configuration not stated)	1.25	i
COc1ccc(C(O)P(=O)(OC(C)C)OC(C)C)cc1 (configuration not stated)	0.08	i
Cc1cc(Oc2cc(NN3CCCCC3)c([N+](=O)[O-])cc2[N+](=O)[O-])ccc1[N+](=O)[O-]	·	i
O=C(CNC(=O)c1ccccc1Cl)Nc1ccc(Br)cc1C(=O)c1ccccc1	0.06	i
COc1cccc(C2CCN(CC(=O)Nc3cc(Cl)ccc3OC)CC2O)c1 (configuration not stated)	·	i
O=C1NC(=O)C(=Cc2ccc(-c3ccc(F)cc3O)o2)C(=O)N1	·	i
CCCCNC(=O)c1c(N)n(CCCOC)c2nc3ccccc3nc12	-8.49	-8.49*
O=C(COc1ccc(Br)cc1)N1CCN(Cc2c[nH]c3ccccc23)CC1	-5.82	-5.82*
CCCCn1c(=O)c(C(=O)NCc2ccccc2OC)c(O)c2ccccc21	-6.22	-6.22*
CCOc1ccc(-c2cc(C)[n+](CCN3CCOCC3)c(-c3ccc(OCC)cc3)c2)cc1	·	i
Clc1ccc(N2CC2c2ccncc2)cc1 (configuration not stated)	·	i
CCc1c(C)nc(N)nc1N1N=C1SCC#N	2.52	i
COC(=O)C1=C(c2cccc(OC)c2OC)C[C@@H]2CC[C@H]1N2C(=O)NCc1cccc2ccccc12	-6.83	-6.83*
COc1cc(/C=C/[N+](=O)[O-])ccc1OC(=O)c1cccnc1	·	i
Nc1ccccc1-[n+]1c(-c2ccccc2)cc(-c2ccccc2)cc1-c1ccccc1	-6.47	-6.47*
COC(=O)C(O)(c1ccc(N(C)C(=O)OC(C)C)cc1)C(F)(F)F (configuration not stated)	1.4	i
Cc1ccc(CN2CCCC(C(=O)c3sccc3C)C2)o1 (configuration not stated)	·	i
O=P(NC(c1ccccc1)c1ccccc1)(Oc1ccccc1)Oc1ccccc1	-5.86	-5.86*
CCOc1ccc(-c2cc(C)[n+](CCO)c(-c3ccc(OCC)cc3)c2)cc1	0.49	i
SMILES	KCNQ2 pot	KCNQ2 block
CCc1c(C)nc(N)nc1N1N=C1SCC(=O)OC	9.62*	i
O=C(O)c1ccc(-[n+]2c(-c3ccccc3)cc(-c3ccccc3)cc2-c2ccccc2)cc1	1.95	i
COc1ccc(OC)c(NP(=O)(Oc2ccccc2)Oc2ccccc2)c1	0.02	i
O=C1NC(=O)C(=Cc2coc3ccc(O)cc3c2=O)C(=O)N1	-5.81	-5.81*
O=C(c1cn(Cc2ccccc2F)c2ncccc12)C(F)(F)F	·	i
Fc1ccc(CCNCc2ccccc2Cl)cc1	0.28	i
CCCN1CCc2cccc3c2[C@H]1Cc1ccc(O)c(O)c1-3	-6.03	-6.03*
Cc1ccc(OCC(=O)N2CCN(C3CCC(c4ccccc4)CC3)CC2)cc1 (configuration not stated)	-6.25	-6.25*
O=C(CCN1CCCCC1)Nc1ccc(Cl)cc1C(=O)c1ccccc1	-5.64	-5.64*
O=C1NC(=O)N(c2ccccc2)C(=O)/C1=C/c1coc2ccc(O)cc2c1=O	-7.09	-7.09*
Cc1cc([N+](=O)[O-])c2ccccc2[n+]1[O-]	·	i
CC(=O)c1cccc(NC(=O)N2C[C@H]3C[C@@H](C2)c2cccc(=O)n2C3)c1	0.32	i
Cc1nc2ccccc2c(=O)n1-c1ccc(Br)cc1[N+](=O)[O-]	7.41*	i
COC(=O)C1=C(c2cccc(OC)c2OC)C[C@@H]2CC[C@H]1N2C(=O)NCc1ccccc1	·	i
O=C1/C(=C/c2cc3c(cc2Cl)OCO3)N2CCC1CC2	·	i
Oc1ccc2c3c1O[C@H]1c4[nH]c5ccccc5c4C[C@@]4(O)C(C2)N(CC2CC2)CC[C@]314	·	i
Cc1ccc(-c2nc(N(C)C3CCN(C)CC3)c3ccccc3n2)cc1	·	i
CCCCCn1c(=O)c(C(=O)NCCc2ccccc2)c(O)c2ccccc21	·	i
Clc1ccc(CO/N=C(\Cn2ccnc2)c2ccc(Cl)cc2Cl)c(Cl)c1	-6.05	-6.05*
CCOC(=O)C1(c2ccccc2)CCN(CCC(C#N)(c2ccccc2)c2ccccc2)CC1	-6.85	-6.85*
CNC(=O)NC(O)C(Cl)(Cl)Cl (configuration not stated)	0.1	i
COCCCn1c(N)c(C(=O)OCCOC)c2nc3ccccc3nc21	0.78	i
O=C(Nc1cccnc1)c1c(O)c2c(n(Cc3ccccc3)c1=O)CCCC2	-5.82	-5.82*
[N-]=[N+]=NCCN1CCC(O)CCC1=O (configuration not stated)	0.02	i
CC(=O)O[C@H]1CC[C@@]2(C)[C@H](C1)C(=O)C[C@H]1[C@@H]3CC[C@@H]4[C@@H](CN5C[C@@H](C)CC[C@H]5[C@@]4(C)O)[C@@H]3C[C@@H]12	·	i
SMILES	KCNQ2 pot	KCNQ2 block
COc1ccc(OC)c(NP(=O)(Oc2ccc(Cl)cc2)Oc2ccc(Cl)cc2)c1	-6.14	-6.14*
CCN(CC)C(=O)c1ccc(NC(=O)c2ccc(-n3cncn3)c([N+](=O)[O-])c2)cc1	·	i
CC(C)CNc1c2c(nc3ccccc13)CCC2	3.15	i
CN1CCCN(c2ccc([N+](=O)[O-])nc2)CC1	0.67	i
COc1cccc(NP(=O)(Oc2ccc(Cl)cc2)Oc2ccc(Cl)cc2)c1	·	i
CCOC(=O)c1c(/N=C/C2C(=O)NC(=O)NC2=O)sc2c1CCC2	0.38	i
O=Cc1c(C(=O)O)n(Cc2ccccc2F)c2ccccc12	0.15	i
O=C(c1ccc(-c2ccccc2)cc1)C1CCCN(Cc2ccn[nH]2)C1 (configuration not stated)	1.53	i
COc1cc2c(cc1/C=C/[N+](=O)[O-])OCO2	-7.82	-7.82*
COc1ccc(-n2c(/C=C/c3ccc(O)c(OC)c3)nc3ccccc3c2=O)cc1	·	i
O=c1c2ccccc2nc(-c2cccs2)n1-c1ccccc1	·	i
COc1cc(CC(C)N)c(OC)cc1I (configuration not stated)	0.68	i
CSc1ccc(CN2CCN(Cc3ccccc3Cl)CC2)cc1	-6.59	-6.59*
CC(=O)Nc1ccccc1C(=O)OCc1ccc(C(=O)c2ccccc2)cc1	-6.48	-6.48*
O=C([O-])c1ccc(-[n+]2c(-c3ccccc3)cc(-c3ccccc3)cc2-c2ccccc2)cc1	·	i
Clc1cnc(Oc2ccc(Oc3ncc(Cl)cc3Cl)cc2)c(Cl)c1	-5.59	-5.59*
CCC(=Nc1ccc2c(c1)CCC2)c1c(O)n(-c2ccc(OC)cc2)c(=O)[nH]c1=O	0.06	i
Clc1ccc(COC(Cn2ccnc2)c2ccc(Cl)cc2Cl)cc1 (configuration not stated)	-8.31	-8.31*
CC(=O)Nc1ccccc1C(=O)OCc1cccc(F)c1	·	i
